Screens (PubChem BioAssay)
EWS-Fli block – inhibitors of EWS/Fli oncoprotein transcriptional activity; A673 NR0B1-luciferase reporter, viability-normalised; hit rate 0.67% among 350,000; inhibition, % at 12.6 µM; AID 651661;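 active means mean inhibition of at least 50% after viability correction, with every replicate also passing that limit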;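 further: firefly luciferase signal divided by Alamar Blue viability fluorescence both relative to DMSO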
TROY signal inh – blocks TROY-dependent signaling in reporter cells; Q293 LMP1-TROYcd NF-kB luciferase reporter, 4 h; inhibition, % at 10 µM; hit rate 0.98% among 360,000; AID 1347056;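 active means compounds whose plate-normalised and pattern-corrected inhibition of the luciferase reporter signal at the single screening dose is 50% or more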
LGR2 antag – Drosophila LGR2 receptor signaling inhibition; HEK293 LGR2, CRE-luciferase, bursicon-stimulated, 4 h; inhibition, % at 9.99 µM; hit rate 0.35% among 380,000; AID 720647;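 active means drop in luminescence signal, shown as inhibition above about 50% in the replicate tests, limit read from the data, passing the limit was not always enough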;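 further: agonist challenge used bursicon conditioned medium at about half maximal strength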
PAX8 reporter – inhibitors of PAX8 transcriptional activity in RMG-I cells; RMG-I TPO-luciferase reporter, SteadyGlo, 24 h; hit rate 1.2% among 360,000; inhibition, % at 12.6 µM;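 active means mean replicate inhibition at least 60% with every replicate also reaching 60%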;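 further: luciferase light reporting Pax8 driven TPO promoter activity; plate controls were median of neutral control wells for no effect and mitoxantrone controls for full effect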
TWEAK Fn14 block – blocks TWEAK-Fn14 interaction in a reporter cell assay; hit rate 2% among 360,000; TWEAK-stimulated Fn14 reporter cells, luciferase luminescence, 8 h; AID 1159606; inhibition, % at 10 µM; in the data active means inhibition above about 50%
An asterisk follows results filed as active; ? = inconclusive; / = no result given; ! = a repeat was not active. Compounds with a hit are over-represented: about 2.8% of the library has one in this group of screens.

SMILES	EWS-Fli block	TROY signal inh	LGR2 antag	PAX8 reporter	TWEAK Fn14 block
C[C@@H]1CN([C@H](C)CO)C(=O)Cc2cc(NS(=O)(=O)c3ccccc3)ccc2O[C@@H]1CN(C)CC1CCCCC1	64*	/	0	-3	/
CCC(=O)N1C[C@@H](C)[C@H](OC)CN(C)C(=O)c2cc(NS(C)(=O)=O)ccc2OC[C@H]1C	-5	/	-24	/	/
C[C@H](CO)N1C[C@H](C)[C@@H](CN(C)C(=O)Nc2cccc3ccccc23)Oc2ccc(NC(=O)Nc3ccc(C(F)(F)F)cc3)cc2C1=O	4	/	-6	37	/
O=C(Nc1ccccc1F)N[C@H]1CC[C@H](CCNC(=O)C2CCCCC2)O[C@H]1CO	0	/	4	-26	/
O=[N+]([O-])c1cccc(-c2cc(-c3cc(Br)ccc3O)[nH]n2)c1	16	33	12	44	84*
CCCCOc1ccc(S(N)(=O)=O)cc1	/	-14	/	/	-16
O=C(C[C@H]1CC[C@H]2[C@@H](COC[C@@H](O)CN2Cc2ccccc2F)O1)N[C@@H]1CCN(Cc2ccccc2)C1	6	/	1	32	/
CCC(C)NS(=O)(=O)c1ccc(S(=O)(=O)N(CCc2ccc(OC)c(OC)c2)Cc2cccs2)cc1 (stereo unspecified)	16	31	20	38	55*
CC(C)(C)NC(=O)CN(Cc1ccccc1)S(=O)(=O)c1ccccc1	2	4	34	-5	54*
Nc1nc(Cl)cc(N2CCC(c3cc(-c4ccc(Cl)cc4)n[nH]3)CC2)n1	11	40	28	/	94*
Cc1cc(C(=O)Nc2nc3c(s2)CCCC3)no1	/	-2	/	-37	61*
COCCOC(=O)C1=C(C)NC2=C(C(=O)CC(C)(C)C2)C1c1ccc(N(C)C)cc1 (stereo unspecified)	2	-4	-13	/	-11
CCNC(=O)[C@@H]1[C@@H](CO)[C@@H]2Cn3c(ccc(-c4cccc(F)c4)c3=O)[C@H]1N2C(=O)c1cnccn1	7	/	13	-1	/
COc1cc(C(C[N+](=O)[O-])c2c(N)n(C)c(=O)n(C)c2=O)ccc1O (stereo unspecified)	34	32	/	25	28
c1ccc(CNc2ncnc3ccccc23)cc1	5	28	29	-26	52*!
COc1ccc(CNCCC(c2ccc(OC)cc2)c2ccccc2OC)cc1 (stereo unspecified)	42	9	2	20	-8
O=S1(=O)C=C(Sc2nc3cc(Cl)ccc3o2)c2ccccc21	/	28	/	/	64*
Cc1cc2nc(-c3ccc(SCC(=O)Nc4nccs4)nc3)[nH]c2cc1C	/	-22	-6	/	-46
O=C(Nc1ccc(Cl)cn1)c1ccc2c(Cl)c3c(nc2c1)CCC3	-69	60*	-18	-151	51*
Cn1cnc(S(=O)(=O)N2C[C@@H](O)COC[C@H]3O[C@@H](CC(=O)NCc4cccc(F)c4)CC[C@@H]32)c1	0	/	5	-14	/
CC(=O)N1[C@@H]2Cn3c(ccc(C4=CCCC4)c3=O)[C@H]1[C@@H](C(=O)NCc1ccccc1)[C@@H]2CO	10	/	-2	-4	/
C[C@H]1CN([C@@H](C)CO)C(=O)c2cccc(NC(=O)CCCCCC(=O)Nc3ccccc3N)c2O[C@@H]1CN(C)C	/	/	1	15	/
O=C(Nc1ccc(F)cc1)Nc1nnc(COc2ccccc2F)s1	-2	57*	28	-3	21
N#Cc1ccccc1OCCn1cncn1	-4	6	11	2	4
COc1ccc(S(=O)(=O)N2[C@@H]3CNC[C@H]2C3c2ccc(-c3cccc(C)c3)cc2)cc1 (stereo partly specified)	-8	/	8	10	/
SMILES	EWS-Fli block	TROY signal inh	LGR2 antag	PAX8 reporter	TWEAK Fn14 block
O=C1C=C(Nc2ccc(O)cc2)C(=O)c2ccccc21	-77	-23	-51	-25	10
CCC(C)c1ccccc1NC(=O)COC(=O)c1ccc2[nH]c3c(c2c1)CCCC3 (stereo unspecified)	/	56*	13	7	98*
COc1ccc(NC(=O)c2c(Nc3ccccc3)sc(C(=O)c3ccc(F)cc3)c2N)cc1	/	16	/	89*	52*
Cc1cc2c3c(c1)C(C)(c1ccccc1)CC(C)(C)N3C(=O)C21C(C#N)=C(N)OC2=C1C(=O)CC(C)(C)C2 (stereo unspecified)	/	18	/	/	35
COc1ccc(Cl)cc1NC(=O)c1cnc2n(c1=O)CCS2	1	48	13	0	53*
COc1cc(Cn2c3ccc(NC(=S)NCc4ccc(C)cc4)cc3c(=O)n2C)ccc1F	4	58*	-1	14	73*
CC(C)NC(=O)N(C)C[C@@H]1Oc2ccc(NC(=O)Nc3ccccc3)cc2C(=O)N([C@H](C)CO)C[C@H]1C	-3	/	9	-7	/
C[C@H]1CN([C@@H](C)CO)C(=O)c2c(c3ccccc3n2C)-c2ccccc2CO[C@@H]1CN(C)Cc1ccc(C(F)(F)F)cc1	-3	/	9	64*	/
C#CCN(C[C@H]1[C@H](OC(=O)Nc2cccs2)[C@H](OC(=O)Nc2cccs2)CN(C(=O)OC(C)C)N1C(=O)OC(C)C)S(=O)(=O)c1ccc(C)cc1	26	/	12	?	/
CCc1nnc(NC(=O)c2ccc(S(=O)(=O)N3CCCc4ccccc43)cc2)o1	18	16	1	/	23
CC(=O)Nc1ccc(-c2ccnc(-c3ccc(NC(C)=O)cc3)n2)cc1	-7	-15	-14	6	62*
CCOc1ccc(C(=O)Nc2nnc(SCC(=O)NCC3CCCO3)s2)cc1 (stereo unspecified)	65*	36	78*	-10	69*
CN(C)c1cccc2c(S(=O)(=O)Nc3ccccn3)cccc12	/	62*	/	-6	84*
Cc1cccc(CS(=O)(=O)c2ncc(Cl)c(C(=O)NCc3ccc4c(c3)OCO4)n2)c1	/	69*	5	-6	89*
C[C@H]1CCCCO[C@H](CN(C)C(=O)Nc2ccc(C(F)(F)F)cc2)[C@@H](C)CN([C@@H](C)CO)C(=O)c2cc(NC(=O)Nc3ccccc3)ccc2O1	-11	/	2	81*	/
C[C@@H]1CN([C@H](C)CO)C(=O)c2cccc(NC(=O)Nc3cccc4ccccc34)c2O[C@H]1CN(C)C(=O)Nc1ccc(C(F)(F)F)cc1	10	/	9	81*	/
O=C(O)Cn1cc(/C=C/[N+](=O)[O-])c2ccccc21	6	22	1	4	-7
CCOC(=O)N1CCN(c2ncnc3c2[nH]c2ccc(OC)cc23)CC1	/	-5	/	13	17
COc1ccc(CC(=O)Nc2cccc(-c3nnc(-c4ccco4)o3)c2)cc1	/	-31	/	/	33
